Substitutions are numbered along the chain they refer to.

Assay in all cases: PBM; 200 nM protein, PBS
Common to all, as to details: dsDNA, one strand shown

For test [1], the target named is HOXC9 (Homo sapiens, UniProt P31274 178-260, K195R).
Test [2] has as its target HOXC9 (Homo sapiens, UniProt P31274 178-260).
Test [3] has as its target HOXC9 (Homo sapiens, UniProt P31274 178-260, R193K).
Test [4] deals with HOXC9 (Homo sapiens, UniProt P31274 178-260, R222W).
For test [5], the target named is T1, VENTX (Homo sapiens, UniProt O95231 78-163).
T1 sequence: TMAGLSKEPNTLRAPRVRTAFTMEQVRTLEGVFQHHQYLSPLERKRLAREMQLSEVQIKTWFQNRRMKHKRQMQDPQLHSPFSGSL

Test [6] has as its target HOXA2 (Homo sapiens, UniProt O43364 129-215, R185T).
Test [7] concerns the target HOXA2 (Homo sapiens, UniProt O43364 129-215).
Test [8] addresses HOXA7 (Homo sapiens, UniProt P31268 116-202).
In test [9] the target is HOXC10 (Homo sapiens, UniProt Q9NYD6 254-340).
The target of test [10] is HOXC10 (Homo sapiens, UniProt Q9NYD6 254-340, K271E).
Test [11] concerns the target HOXA7 (Homo sapiens, UniProt P31268 116-202, W177C).
The target in the next test is ALX4 (Homo sapiens, UniProt Q9H161 200-286).
The target of test [12] is HOXB6 (Homo sapiens, UniProt P17509 132-218, K202E).
Test [13] deals with HOXB6 (Homo sapiens, UniProt P17509 132-218).
The target in test [14] is HOXA2 (Homo sapiens, UniProt O43364 129-215, R185K).
For test [15], the target named is HOXA2 (Homo sapiens, UniProt O43364 129-215, Y150S).
Test [16] addresses T2, VENTX (Homo sapiens, UniProt O95231 78-163, Y115F).
T2 sequence: T1 sequence with Y38F

The target of test [17] is NKX3-2 (Homo sapiens, UniProt P78367 192-278, P234S).
For test [18], the target named is NKX3-2 (Homo sapiens, UniProt P78367 192-278).
Chain of NKX3-2 (Homo sapiens, UniProt P78367 192-278) (P78367 192-278): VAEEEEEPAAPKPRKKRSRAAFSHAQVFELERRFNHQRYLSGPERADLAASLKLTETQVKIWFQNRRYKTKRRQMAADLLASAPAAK

Chain of HOXA7 (Homo sapiens, UniProt P31268 116-202, W177C) (P31268 116-202 W177C): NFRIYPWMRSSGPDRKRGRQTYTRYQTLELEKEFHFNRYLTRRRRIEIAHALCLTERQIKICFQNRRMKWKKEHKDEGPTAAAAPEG
Chain of HOXA7 (Homo sapiens, UniProt P31268 116-202) (P31268 116-202): as the sequence (P31268 116-202 W177C) above, with C62W counted along it
Chain of HOXC10 (Homo sapiens, UniProt Q9NYD6 254-340, K271E) (Q9NYD6 254-340 K271E): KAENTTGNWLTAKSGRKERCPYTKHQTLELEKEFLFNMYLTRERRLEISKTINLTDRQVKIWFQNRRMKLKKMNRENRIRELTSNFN
Chain of HOXC10 (Homo sapiens, UniProt Q9NYD6 254-340) (Q9NYD6 254-340): as the sequence (Q9NYD6 254-340 K271E) above, with E18K counted along it
Chain of HOXC9 (Homo sapiens, UniProt P31274 178-260, K195R) (P31274 178-260 K195R): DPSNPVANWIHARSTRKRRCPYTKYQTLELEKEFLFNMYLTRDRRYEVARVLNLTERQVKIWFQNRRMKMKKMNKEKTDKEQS
Chain of HOXC9 (Homo sapiens, UniProt P31274 178-260, R193K) (P31274 178-260 R193K): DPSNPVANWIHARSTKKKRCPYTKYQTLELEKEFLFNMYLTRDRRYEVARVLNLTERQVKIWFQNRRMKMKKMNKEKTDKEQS
Chain of HOXC9 (Homo sapiens, UniProt P31274 178-260) (P31274 178-260): as the sequence (P31274 178-260 R193K) above, with K16R counted along it
Chain of HOXC9 (Homo sapiens, UniProt P31274 178-260, R222W) (P31274 178-260 R222W): as the sequence (P31274 178-260 R193K) above, with K16R, R45W counted along it
Chain of ALX4 (Q9H161 200-286): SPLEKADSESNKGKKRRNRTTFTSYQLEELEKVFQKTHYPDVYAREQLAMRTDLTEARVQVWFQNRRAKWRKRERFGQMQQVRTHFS
Chain of HOXA2 (Homo sapiens, UniProt O43364 129-215, R185T) (O43364 129-215 R185T): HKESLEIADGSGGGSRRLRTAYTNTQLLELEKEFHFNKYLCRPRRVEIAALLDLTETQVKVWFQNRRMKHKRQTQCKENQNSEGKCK
Chain of HOXA2 (Homo sapiens, UniProt O43364 129-215) (O43364 129-215): as the sequence (O43364 129-215 R185T) above, with T57R counted along it
Chain of HOXB6 (Homo sapiens, UniProt P17509 132-218, K202E) (P17509 132-218 K202E): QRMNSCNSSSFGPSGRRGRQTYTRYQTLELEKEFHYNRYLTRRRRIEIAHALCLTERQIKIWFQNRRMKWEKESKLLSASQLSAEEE
Chain of HOXB6 (Homo sapiens, UniProt P17509 132-218) (P17509 132-218): as the sequence (P17509 132-218 K202E) above, with E71K counted along it
Chain of HOXA2 (Homo sapiens, UniProt O43364 129-215, R185K) (O43364 129-215 R185K): as the sequence (O43364 129-215 R185T) above, with T57K counted along it
Chain of HOXA2 (Homo sapiens, UniProt O43364 129-215, Y150S) (O43364 129-215 Y150S): as the sequence (O43364 129-215 R185T) above, with Y22S, T57R counted along it
Chain of NKX3-2 (Homo sapiens, UniProt P78367 192-278, P234S) (P78367 192-278 P234S): as the sequence (P78367 192-278) above, with P43S counted along it

Consider ATAATAAC, for which the binding signal was 12 upbm affinity estimate (log intensity, higher = more binding, comparable within an allelic series) in the test with HOXC9 [1]; 12 upbm affinity estimate (log intensity, higher = more binding, comparable within an allelic series) with HOXC9 [2]; 12 upbm affinity estimate (log intensity, higher = more binding, comparable within an allelic series) in the test with HOXC9 [3]; 10.7 upbm affinity estimate (log intensity, higher = more binding, comparable within an allelic series) with HOXC9 [4].
On to ACCGCTTA, for which the binding signal with VENTX [5] was 10.8 upbm affinity estimate (log intensity, higher = more binding, comparable within an allelic series).
As to AACCAAAT, the binding signal is 10 upbm affinity estimate (log intensity, higher = more binding, comparable within an allelic series) in the test with VENTX [5]; 9.12 upbm affinity estimate (log intensity, higher = more binding, comparable within an allelic series) in the test with HOXA2 [6]; 9.13 upbm affinity estimate (log intensity, higher = more binding, comparable within an allelic series) in the test with HOXA2 [7].
CAGGTCCC: the binding signal was 8.47 upbm affinity estimate (log intensity, higher = more binding, comparable within an allelic series) in the test with HOXA7 [8]; 10 upbm affinity estimate (log intensity, higher = more binding, comparable within an allelic series) in the test with HOXC10 [9]; 10.1 upbm affinity estimate (log intensity, higher = more binding, comparable within an allelic series) with HOXC10 [10]; 8.4 upbm affinity estimate (log intensity, higher = more binding, comparable within an allelic series) with HOXA7 [11].
On to AGGACGTG, for which the binding signal was 9.73 upbm affinity estimate (log intensity, higher = more binding, comparable within an allelic series) with HOXC9 [1]; 9.75 upbm affinity estimate (log intensity, higher = more binding, comparable within an allelic series) with HOXC9 [2]; 9.75 upbm affinity estimate (log intensity, higher = more binding, comparable within an allelic series) with HOXC9 [3]; 9.71 upbm affinity estimate (log intensity, higher = more binding, comparable within an allelic series) with HOXC9 [4].
As for TCCTTCGA, the binding signal is 9.75 upbm affinity estimate (log intensity, higher = more binding, comparable within an allelic series) in the test with HOXC9 [1]; 9.66 upbm affinity estimate (log intensity, higher = more binding, comparable within an allelic series) in the test with HOXC9 [2]; 9.72 upbm affinity estimate (log intensity, higher = more binding, comparable within an allelic series) with HOXC9 [3]; 9.84 upbm affinity estimate (log intensity, higher = more binding, comparable within an allelic series) with HOXC9 [4].
CCTAGACG: the binding signal with HOXC9 [1] was 9.79 upbm affinity estimate (log intensity, higher = more binding, comparable within an allelic series); in the test with HOXC9 [2], 9.86 upbm affinity estimate (log intensity, higher = more binding, comparable within an allelic series); with HOXC9 [3], 9.81 upbm affinity estimate (log intensity, higher = more binding, comparable within an allelic series); with HOXC9 [4], 9.82 upbm affinity estimate (log intensity, higher = more binding, comparable within an allelic series).
Regarding ATTTAGAC, the binding signal in the test with HOXA7 [8] is 9.49 upbm affinity estimate (log intensity, higher = more binding, comparable within an allelic series).
Turning to GGGGGGCA, the binding signal with HOXC9 [1] was 9.42 upbm affinity estimate (log intensity, higher = more binding, comparable within an allelic series); with HOXC9 [2] it was 9.53 upbm affinity estimate (log intensity, higher = more binding, comparable within an allelic series); in the test with HOXC9 [3], 9.49 upbm affinity estimate (log intensity, higher = more binding, comparable within an allelic series); with HOXC9 [4], 9.28 upbm affinity estimate (log intensity, higher = more binding, comparable within an allelic series).
For the sequence CCGGAAGG, the binding signal in the test with HOXC9 [1] was 9.63 upbm affinity estimate (log intensity, higher = more binding, comparable within an allelic series); in the test with HOXC9 [2] it was 9.81 upbm affinity estimate (log intensity, higher = more binding, comparable within an allelic series); with HOXC9 [3], 9.73 upbm affinity estimate (log intensity, higher = more binding, comparable within an allelic series); with HOXC9 [4], 9.78 upbm affinity estimate (log intensity, higher = more binding, comparable within an allelic series).
On to GATTGAGC, for which the binding signal with VENTX [5] was 9.7 upbm affinity estimate (log intensity, higher = more binding, comparable within an allelic series).
For the sequence CGACTTAA, the binding signal with VENTX [5] was 10.1 upbm affinity estimate (log intensity, higher = more binding, comparable within an allelic series); with ALX4 it was 10.3 upbm affinity estimate (log intensity, higher = more binding, comparable within an allelic series).
For the sequence GAGTCCGC, the binding signal with HOXA7 [8] was 8.56 upbm affinity estimate (log intensity, higher = more binding, comparable within an allelic series); with HOXC10 [9] it was 10.1 upbm affinity estimate (log intensity, higher = more binding, comparable within an allelic series); with HOXB6 [12], 9.05 upbm affinity estimate (log intensity, higher = more binding, comparable within an allelic series); with HOXC10 [10], 10.1 upbm affinity estimate (log intensity, higher = more binding, comparable within an allelic series); with HOXA7 [11], 8.39 upbm affinity estimate (log intensity, higher = more binding, comparable within an allelic series); with HOXB6 [13], 8.98 upbm affinity estimate (log intensity, higher = more binding, comparable within an allelic series).
For CACCGGTC, the binding signal in the test with HOXA7 [8] is 8.56 upbm affinity estimate (log intensity, higher = more binding, comparable within an allelic series); with HOXC10 [9], 10 upbm affinity estimate (log intensity, higher = more binding, comparable within an allelic series); with HOXA2 [6] it was 7.38 upbm affinity estimate (log intensity, higher = more binding, comparable within an allelic series); with HOXA2 [14], 10.4 upbm affinity estimate (log intensity, higher = more binding, comparable within an allelic series); with HOXC10 [10], 9.92 upbm affinity estimate (log intensity, higher = more binding, comparable within an allelic series); with HOXA2 [15] it was 10.3 upbm affinity estimate (log intensity, higher = more binding, comparable within an allelic series). The binding signal with HOXA7 [11] was 8.34 upbm affinity estimate (log intensity, higher = more binding, comparable within an allelic series); with HOXA2 [7], 7.28 upbm affinity estimate (log intensity, higher = more binding, comparable within an allelic series).
Consider ATTTAGTC, for which, in the test with VENTX [5], the binding signal is 10.2 upbm affinity estimate (log intensity, higher = more binding, comparable within an allelic series).
For the sequence AATTGGAC, the binding signal with VENTX [5] was 10.1 upbm affinity estimate (log intensity, higher = more binding, comparable within an allelic series); with VENTX [16], 9.62 upbm affinity estimate (log intensity, higher = more binding, comparable within an allelic series).
Regarding CCGGTACC, the binding signal with HOXC9 [1] was 9.7 upbm affinity estimate (log intensity, higher = more binding, comparable within an allelic series); in the test with HOXC9 [2], 9.7 upbm affinity estimate (log intensity, higher = more binding, comparable within an allelic series); with HOXC9 [3], 9.72 upbm affinity estimate (log intensity, higher = more binding, comparable within an allelic series); with HOXC9 [4] it was 9.71 upbm affinity estimate (log intensity, higher = more binding, comparable within an allelic series); with NKX3-2 [17], 10.5 upbm affinity estimate (log intensity, higher = more binding, comparable within an allelic series); in the test with NKX3-2 [18], 10.6 upbm affinity estimate (log intensity, higher = more binding, comparable within an allelic series).
In the case of ACTAAGCG, the binding signal in the test with VENTX [5] was 10.2 upbm affinity estimate (log intensity, higher = more binding, comparable within an allelic series).
The same measure, in the same setting: in the case of TATGAATA it was 10.3 upbm affinity estimate (log intensity, higher = more binding, comparable within an allelic series).
Consider CTAACGCA, for which the binding signal with VENTX [5] was 9.98 upbm affinity estimate (log intensity, higher = more binding, comparable within an allelic series); in the test with ALX4, 9.64 upbm affinity estimate (log intensity, higher = more binding, comparable within an allelic series).
For GGTGATAA, the binding signal with VENTX [5] is 10.3 upbm affinity estimate (log intensity, higher = more binding, comparable within an allelic series).
On the same count and under the same terms, to CATTTACG belongs 10.4 upbm affinity estimate (log intensity, higher = more binding, comparable within an allelic series).

(Values after article PMC11006913.)
